Measurements published in PubChem BioAssay (NCATS).
Records with an inconclusive call do not appear. A call without a number means that no potency is given here. Calls of active or inactive are those of the source. Calls follow the shape of the dose curve; as a rule, active = well fitted cell-killing curve with a large enough effect; inconclusive = small, poorly fitted or top-dose-only effect, or effect the other way; inactive = flat fitted curve, though single readings scatter.

experiment: qHTS assay for cell viability of the p53RE-bla HCT-116 cell line (AID 743292); conditions: p53RE-bla HCT-116 viability, ATP luminescence, 16 h; series mostly up to 95 µM; also: nearly all actives have a fitted effect of over 55% in size
Summary of the method: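 Intracellular ATP of p53RE-bla HCT-116 cells measured by luciferase luminescence following 16 h compound incubation at 37 C; DMSO-only wells served as vehicle controls.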

| Structure (SMILES) | Potency |
| --- | --- |
| CC(O)CN(CCN(CC(C)O)CC(C)O)CC(C)O (stereo unspecified) | inactive |
| NC(=O)N/N=C/c1ccc([N+](=O)[O-])o1 | inactive |
| CCCc1c(OCCCCc2nn[nH]n2)ccc(C(C)=O)c1O | inactive |
| CN(C)CCCN1c2ccccc2CCc2ccccc21 | inactive |
| CCCCOC(=O)c1ccc(O)cc1 | inactive |
| CC12CCC(CC1)C(C)(C)O2 | inactive |
| [Cl][In]([Cl])[Cl] | inactive |
| O=C1O[C@H]([C@@H](O)CO)C(O)=C1O | inactive |
| O=C1c2c(O)cccc2Cc2cccc(O)c21 | inactive |
| O=C1NS(=O)(=O)c2ccccc21 | inactive |
| CCCCCCCCCCCCOS(=O)(=O)O | inactive |
